# Source: PubChem
# Pf Dd2 inh: qHTS Primary assay for Inhibitors of Plasmodium falciparum Dd2 growth in vitro; P. falciparum Dd2 growth, SYBR Green, 72 h; Potency, µM (highest dose often 28.9 µM), inactives show at the top dose activity, negative = inhibition, most hits filed as inhibitors; 120,000 compounds, 4.3% hits; active = well fitted inhibition curve with a large enough effect;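 also: plate controls were DMSO vehicle for no effect and reference drug for full effect; nearly all actives have a fitted effect of over 65% in size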
#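 Readout: SYBR Green fluorescence, 485 nm excitation, 535 nm emission, after ~16 h lysis at 37C. Before that, Dd2-infected red cells (2.5% hematocrit) grew 72 h with compound, 29 uM top final concentration.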
# Starred values were filed as active, the others as inactive; i = inactive; [ ] = remark or other dose. The entries come from a sample that favours hits as a whole. Potency is read from the fitted curve at half-maximal effect.
SMILES,Pf Dd2 inh
COc1ccc(Cl)cc1Nc1ncnc2c1c(-c1ccccc1)cn2-c1ccccc1,-4.4%
O=C1NC(=NC2CCCC2)C2(CCCN(Cc3ccccc3)C2)N1c1cccnc1 (configuration not stated),-12.9%
Cc1ccc(C(=O)N2CCC3(CC2)NC(=O)N(c2ccccc2)N3)s1,-19.5%
O=C1CCN(C(=O)c2cccnc2)CCCC(c2nc(-c3ccccc3)no2)CCN1 (configuration not stated),i
CC(C)(C)c1ccc(NC(=O)O[C@@H]2CO[C@H]3[C@@H]2OC[C@@H]3Nc2nccc(C(C)(C)C)n2)cc1,i
COc1ccccc1-c1cc(C(=O)NC(C)C)c2cnn(C)c2n1,-17.3%
CC(C)NC(=O)N1CCN(C(=O)C2CCCCC2)[C@@H](C(=O)N[C@@H](CC2CCCCC2)C(N)=O)C1,-21.4%
Cc1ccc(C)c(N2CCN(C(=O)c3noc4c3CCCCC4)CC2)c1,i
CN1C(=O)C2(CCN(C(=O)CCN3CCCCCC3=O)CC2)c2ccccc21,-19.9%
COc1cccc([S+](=O)([O-])N2CCC3(C2)N=C(c2cccnc2)C(=O)N3)c1 (configuration not stated),8.7%
O=C(NC1CCCC1)N1CCCCC12Cc1ccccc1NC2=O (configuration not stated),-1.7%[44.1 µM]
CN1C(=O)COC[C@@H]1[C@H](O)c1ccc(NC(=O)c2ccc(F)cc2)cc1,-15.7%[44.1 µM]
CC(C)(C)c1nc(C(=O)N2CCN(c3ncccn3)CC2)n2ccncc12,5.01µM*
CC(C)N(C(=O)Cn1cc(S(=O)(=O)Cc2ccc(Cl)cc2)c2ccccc21)C(C)C,i[5.79 µM]
CCN(CC)C(=O)c1sc2c(c1C)c(=O)n(-c1ccccc1)c(=O)n2Cc1cc(=O)n2ccccc2n1,16.4%
CCN1CCN(C(=O)C2CCCN(Cc3cccnc3)CCC(=O)NCC2)CC1 (configuration not stated),9.2%
O=C(COc1ccccc1)Nc1ccc([C@@H](O)[C@H]2COCC(=O)N2CCCc2ccccc2)cc1,7.94µM*
COC(=O)CC1C(=O)NCCN1C(=O)c1ccc2nc(C3CCCCC3)oc2c1 (configuration not stated),-5.2%
CCN(CC)C(=O)C1=C(C)Nc2nc3ccccc3n2C1c1ccc(Cl)cc1 (configuration not stated),-10.4%
CCOC(=O)c1cc(-c2ccc(C)cc2)n(CCCC(=O)Nc2cc(C)ccc2C)c1,11.2µM*
CCc1ccccc1Nc1nn2c(=O)c3ccc(C(=O)NCCCOC(C)C)cc3nc2s1,11.2µM*
COc1cc(CNCCSc2nnnn2C)ccc1OCc1ccc(F)cc1,i
CC1=NS(=O)(=O)N(CCc2ccccc2)C=C1C(=O)O,8.4%
Cc1ccc(C)c(N2CCN(C(=O)c3cn(CC(C)C)c(=O)c4c3c3ccccc3n4C)CC2)c1,2.51µM*
COc1ccc(NC(=O)N2C[C@@H](F)C[C@H]2C(=O)N2CCc3ccccc3C2)c(C)c1,9.6%
SMILES,Pf Dd2 inh
COc1ccc(CN2Cc3cc(NC(=O)Cc4cccs4)ccc3OC(C)C2=O)cc1 (configuration not stated),-4.9%
Cc1cnc(CC2CCN(S(=O)(=O)c3ccccc3)C2)n1C(C)C (configuration not stated),3.16µM*
COc1cccc(C(=O)N2CCn3c(nn(-c4ccc(C)cc4)c3=O)C2)c1,-6.2%
CN(Cc1ccccc1C(F)(F)F)Cc1cccc2ccccc12,i
COc1ccc(-c2nc(C)nc3c2CN(C(=O)c2ccccc2)CC3)cc1,i
COc1cc(Cl)c(C)cc1NC(=O)c1cn(C2CCCC2)c(=O)c2c1c1ccccc1n2C,-10.3%
CS(=O)(=O)N1CCCCCCNC(=O)[C@@H]2C[C@@H](c3nc(-c4cccnc4)no3)C[C@@H]21,i
O=C1NCC2(CCN(c3nccc(CCC(F)(F)F)n3)CC2)O1,3.4%
Cc1c(CCNC(=O)c2ccc(Br)o2)sc2nc(-c3ccc(Cl)cc3)nn12,-16.4%
COc1ccccc1OCCNC(=O)C1CCCCC(=O)N1 (configuration not stated),0.0%
Cc1ccc(S(=O)(=O)c2nc(-c3ccccc3)oc2N2CCN(c3ccccc3)CC2)cc1,39.9%
CCCC1(CO)CCCN(Cc2cn3ccc(C)cc3n2)C1 (configuration not stated),10µM*
O=C(O)COCC(=O)N[C@H]1CCN2C(=O)c3cc(-c4ccccc4)ccc3NC(=O)[C@H]12,-19.1%[44.1 µM]
Cc1noc(-c2ccc(C(C)(C)C)cc2)c1C(=O)NCc1ccc(F)cc1F,-6.7%
